RTF Ca sens act: cardiac RTF calcium sensitivity activators, primary screen, biochemical, IANBD-TnC fluorescence, EC20 calcium. IANBD-labeled TnC RTF fluorescence at EC20 calcium; 0% EC20 calcium, 100% full calcium. Troponin I, cardiac muscle (Homo sapiens) + Troponin T, cardiac muscle (Homo sapiens) + …. activation, % at 7.2 µM. AID 493008, 2010. 340,000 compounds, 0.24% hits;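 active means activation above the mean over all tested compounds plus 3 SD, cut at about 30% in these data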;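 further: rise in fluorescence read as greater calcium sensitivity of cardiac thin filaments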
LANA DNA inh: inhibitors of KSHV C-LANA binding to DNA, primary screen, biochemical, fluorescence polarization, FAM-LBS DNA, MBP-C-LANA, single point. Kaposi's sarcoma herpesvirus LANA C-terminal domain (residues 932-1162) DNA binding. inhibition, % at 9 µM. 340,000 compounds, 0.078% hits. AID 504423, 2011;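 active means highest replicate inhibition at or above 60% at 9 µM, even if other replicates fall short; inactive means all replicates below 60% inhibition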;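 further: 0% = neutral control wells and 100% = 4 µM acridine orange control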
Keap1-Nrf2 PPI: Keap1-Nrf2 protein-protein interaction inhibitors, primary screen, biochemical, fluorescence polarization, single point. 340,000 compounds, 0.15% hits. inhibition, % at 9.4 µM. AID 504523, 2011. Keap1 Kelch-Nrf2 peptide fluorescence polarization, 1536-well; in the data active means inhibition above about 12%; inconclusive means no clear call, values can overlap the other calls; inactive means below about 7.3%;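 further: human Keap1 Kelch domain with fluorescein labeled Nrf2 9mer peptide probe; 0% = neutral control wells and 100% = peptide positive control; higher means more block of Keap1 binding to Nrf2 peptide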
Target sequence (Q14145 whole entry, looked up, the tested form may be a part): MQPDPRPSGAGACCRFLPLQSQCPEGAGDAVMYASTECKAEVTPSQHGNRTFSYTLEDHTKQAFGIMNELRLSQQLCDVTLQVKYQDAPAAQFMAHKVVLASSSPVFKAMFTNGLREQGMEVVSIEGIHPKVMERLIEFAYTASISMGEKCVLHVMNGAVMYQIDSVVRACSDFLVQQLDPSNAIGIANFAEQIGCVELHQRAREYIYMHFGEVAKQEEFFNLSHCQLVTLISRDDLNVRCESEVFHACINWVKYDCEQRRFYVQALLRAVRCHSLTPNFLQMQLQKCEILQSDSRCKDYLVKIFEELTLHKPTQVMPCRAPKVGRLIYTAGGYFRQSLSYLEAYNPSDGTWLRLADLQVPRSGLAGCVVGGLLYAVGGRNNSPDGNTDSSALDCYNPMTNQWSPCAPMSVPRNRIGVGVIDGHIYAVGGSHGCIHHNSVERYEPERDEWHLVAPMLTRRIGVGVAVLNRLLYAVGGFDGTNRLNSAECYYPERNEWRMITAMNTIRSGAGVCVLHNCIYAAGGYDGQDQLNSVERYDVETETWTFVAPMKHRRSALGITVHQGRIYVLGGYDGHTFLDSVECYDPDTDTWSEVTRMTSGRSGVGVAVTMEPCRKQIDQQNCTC
Cardiac RTF inh: cardiac RTF calcium sensitivity inhibitors, primary screen, biochemical, IANBD-TnC fluorescence, EC70 calcium; AID 493244, 2011; 340,000 compounds, 0.12% hits; Troponin I, cardiac muscle (Homo sapiens) + Troponin T, cardiac muscle (Homo sapiens) + …; IANBD-labeled cardiac RTF, Ca2+ fluorescence; inhibition, % at 7.15 µM;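 active means inhibition above the mean inhibition of all tested compounds plus 3 SD, cut at about 17% in these data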;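 further: assay run at fixed EC70 calcium of 1.6 mM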
E coli Lon inh: inhibitors of E. coli Lon protease, primary screen, biochemical, fluorescence polarization; purified E. coli Lon protease; P0A9M0; AID 602123, 2011; inhibition, % at 7.94 µM; 360,000 compounds, 0.42% hits; in the data active means inhibition above about 13%, passing the limit was not always enough;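 further: 0% = enzyme with probe and DMSO and 100% = no enzyme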
E coli Lon conf: E. coli Lon protease inhibitor retest, confirmation, biochemical, fluorescence polarization. 1,400 compounds, 31% hits. shares compounds with E coli Lon inh. inhibition, % at 7.94 µM. purified E. coli Lon; in the data active means inhibition above about 16%;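 further: 0% = enzyme with probe and DMSO and 100% = no enzyme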
Active calls of the source: *. Shown are actives, neighbours in structure and some others; about 0.82% of the full set was active somewhere.

COc1cccc(NC(=O)N(C)C[C@H]2Oc3ncc(Br)cc3C(=O)N([C@H](C)CO)C[C@H]2C)c1 was read as E coli Lon inh 13* and E coli Lon conf -11.
Screening Cn1c(CNC(=O)Nc2cccc(Cl)c2)nnc1SCc1ccccc1 returned RTF Ca sens act 4, LANA DNA inh 0, Keap1-Nrf2 PPI -6, Cardiac RTF inh -1, E coli Lon inh 15* and E coli Lon conf -13.
Nc1ccn([C@@H]2O[C@H](C(=O)N[C@H](CO)c3ccccc3)[C@@H](O)[C@H]2O)c(=O)n1 was read as E coli Lon inh -11.
Screening OC[C@@H]1CN(Cc2ccco2)C[C@H](n2cnc3c(Nc4ccccc4)ncnc32)O1 returned E coli Lon inh 2.
`Cc1ccc(C(NC(=O)C2CCN(CCOc3ccccc3)CC2)c2ccccn2)cc1` (stereo not given) gave E coli Lon inh 15* and E coli Lon conf -3.
For COc1ccc(CN2CCN(C(=O)C3CCC(CNS(=O)(=O)c4ccccc4)CC3)CC2)c(OC)c1OC (stereo not given) the results were RTF Ca sens act 2, LANA DNA inh 2, Keap1-Nrf2 PPI 2, Cardiac RTF inh -8, E coli Lon inh 143* and E coli Lon conf -4.
Screening COc1ccc2[nH]c(C)c(CCN(Cc3cccs3)C(=S)Nc3ccccc3)c2c1 returned RTF Ca sens act 13, LANA DNA inh 8, Keap1-Nrf2 PPI 9, Cardiac RTF inh -28, E coli Lon inh 68* and E coli Lon conf 22*.
Screening CN(C(=O)CCc1ccccc1)c1nnc(-c2ccncc2)s1 returned RTF Ca sens act -1, LANA DNA inh 2, Keap1-Nrf2 PPI -1, Cardiac RTF inh 1 and E coli Lon inh 0.
`CC1(C(=O)NS(=O)(=O)c2ccc(Cl)s2)CCN1C(=O)C1CCCCC1` (stereo not given) gave E coli Lon inh -11.
Screening CCCCCCn1cc(CN2CC(N3CCCC3)CS2(=O)=O)nn1 (stereo not given) returned E coli Lon inh -6.
Cc1cc2cc(CNC(=O)c3cccs3)ccc2n1C was read as RTF Ca sens act 6, LANA DNA inh 0, Keap1-Nrf2 PPI 0, Cardiac RTF inh -21, E coli Lon inh 27* and E coli Lon conf 14.
O=C(c1ccccc1)c1ccc(C(=O)N2CCN(c3ccccc3Cl)CC2)cc1 was read as RTF Ca sens act 1, LANA DNA inh -3, Keap1-Nrf2 PPI 6, Cardiac RTF inh -8, E coli Lon inh 18* and E coli Lon conf 5.
`Fc1ccc2nc(Nc3ccccc3)sc2c1` gave RTF Ca sens act 2, LANA DNA inh -3, Keap1-Nrf2 PPI 3, Cardiac RTF inh 4, E coli Lon inh 15* and E coli Lon conf 6.
Cc1c2ccccc2nc2c(F)c(NCCO)c(F)c(F)c12 was read as RTF Ca sens act 42*, LANA DNA inh 12, Keap1-Nrf2 PPI -2, Cardiac RTF inh -36, E coli Lon inh 50* and E coli Lon conf active.
O=S(=O)(c1ccc(F)cc1)N1CN(Cc2ccco2)c2nc3ccccc3nc21 was read as RTF Ca sens act 24, LANA DNA inh 6, Keap1-Nrf2 PPI 3, Cardiac RTF inh -19, E coli Lon inh 44* and E coli Lon conf -37.
Screening O=C1C2C3C=CC(C4CC34)C2C(=O)N1/N=C/c1ccc(-c2ccc(F)cc2[N+](=O)[O-])o1 (stereo not given) returned RTF Ca sens act 16, LANA DNA inh 2, Keap1-Nrf2 PPI 0, Cardiac RTF inh 1, E coli Lon inh 19* and E coli Lon conf 71*.
CCN1CCN(c2nc3ccccn3c(=O)c2C=O)CC1 was read as RTF Ca sens act -2, LANA DNA inh 2, Keap1-Nrf2 PPI -4, Cardiac RTF inh -10, E coli Lon inh 20* and E coli Lon conf -3.
O=c1[nH][nH]c2c1[C@H](c1ccc(F)cc1)O[C@H](CCc1ccccc1)C2 was read as E coli Lon inh 5.
`CCC(=O)N(C)C[C@H]1Oc2ncc(C#Cc3cccnc3)cc2C(=O)N([C@@H](C)CO)C[C@@H]1C` gave E coli Lon inh -11.
`COc1cc(CN(C)C(C)C(=O)Nc2ccc([N+](=O)[O-])cc2Cl)ccc1OC(F)F` (stereo not given) gave RTF Ca sens act 2, LANA DNA inh 0, Keap1-Nrf2 PPI -4, Cardiac RTF inh 2 and E coli Lon inh 4.
`CC(=O)Nc1ccc(S(=O)(=O)NCc2ccc3c(c2)cc(C)n3C)cc1` gave RTF Ca sens act 1, LANA DNA inh 0, Keap1-Nrf2 PPI -3, Cardiac RTF inh -9, E coli Lon inh 49* and E coli Lon conf 22*.
For COc1ccc(-c2ccc(C(=O)N3CCOCC3)c3occc23)c(C)c1 the results were E coli Lon inh 23* and E coli Lon conf 0.
Screening COc1ccc2[nH]c3c(c2c1)CCNC3C1CC=C(C)CC1 (stereo not given) returned RTF Ca sens act -3, LANA DNA inh -1, Keap1-Nrf2 PPI -2, Cardiac RTF inh -5 and E coli Lon inh 3.
Cc1cccc(NC(=O)NCC(F)(F)F)n1 was read as RTF Ca sens act -1, LANA DNA inh 0, Keap1-Nrf2 PPI -1, Cardiac RTF inh -4, E coli Lon inh 27* and E coli Lon conf 14.
For Cc1[nH]n(-c2ccccc2)c(=O)c1/C=N/NC(=O)c1ccccc1F the results were RTF Ca sens act 1, LANA DNA inh 1, Keap1-Nrf2 PPI -3, Cardiac RTF inh -5, E coli Lon inh 21* and E coli Lon conf -6.
For C[C@@H]1CCCCO[C@H](CN(C)C(=O)Nc2ccc3c(c2)OCO3)[C@H](C)CN([C@@H](C)CO)C(=O)c2cc(NS(=O)(=O)c3ccc(Cl)cc3)ccc2O1 the results were E coli Lon inh -9.
COc1cccc(NC(=O)CN(C)C(=O)Cc2n[nH]c(=O)c3ccccc23)c1 was read as RTF Ca sens act -5, LANA DNA inh 0, Keap1-Nrf2 PPI -4, Cardiac RTF inh 3, E coli Lon inh 19* and E coli Lon conf -6.

High-throughput results from PubChem BioAssay.
